Holding throughout (assay type): functional
Assay [1] has as its target Solute carrier family 2, facilitated glucose transporter member 1 (Homo sapiens) (UniProt P11166). The assay can be described thus: ST_JUDE_LEISH: Cytotoxicity at 2uM final concentration against transgenic Leishmania Mexicana promastigotes LmGLUT1 that are glucose transport deficient and complemented with the human glucose transporter GLUT1. Activity is measured by DNA content using SYBR green in vitro.

Assay [2] has as its target Hexose transporter 1 (Plasmodium falciparum) (UniProt O97467). The assay can be described thus: ST_JUDE_LEISH: Cytotoxicity at 2uM final concentration against transgenic Leishmania Mexicana promastigotes LmPfHT that are glucose transport deficient and complemented with the Plasmodium falciparum hexose transporter. Activity is measured by DNA content using SYBR green in vitro.

For assay [3], the target named is Glucose transporter (Leishmania mexicana) (UniProt O61059). The assay can be described thus: ST_JUDE_LEISH: Cytotoxicity at 2uM final concentration against transgenic Leishmania Mexicana promastigotes LmGT2 that are glucose transport deficient and complemented with the L. Mexicana glucose transporter 2. Activity is measured by DNA content using SYBR green in vitro.

Sequence of Solute carrier family 2, facilitated glucose transporter member 1 (Homo sapiens) (P11166 whole entry): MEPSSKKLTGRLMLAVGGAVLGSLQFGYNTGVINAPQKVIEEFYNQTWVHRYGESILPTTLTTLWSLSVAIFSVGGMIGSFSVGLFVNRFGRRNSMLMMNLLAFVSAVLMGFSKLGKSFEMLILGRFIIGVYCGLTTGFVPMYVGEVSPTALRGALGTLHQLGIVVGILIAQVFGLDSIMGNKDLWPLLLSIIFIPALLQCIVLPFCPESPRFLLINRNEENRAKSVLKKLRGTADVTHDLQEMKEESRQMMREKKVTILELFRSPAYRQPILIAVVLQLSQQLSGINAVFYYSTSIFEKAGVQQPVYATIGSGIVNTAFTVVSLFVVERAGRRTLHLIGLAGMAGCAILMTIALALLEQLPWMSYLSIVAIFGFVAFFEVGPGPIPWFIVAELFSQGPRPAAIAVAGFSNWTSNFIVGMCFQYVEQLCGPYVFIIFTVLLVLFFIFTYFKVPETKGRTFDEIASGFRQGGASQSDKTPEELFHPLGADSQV

On to `CS(=O)(=O)CCNC(=O)c1ccc(-c2cc3c(Nc4ccc5c(cnn5Cc5ccccc5)c4)ncnc3cn2)o1`, for which the figures for the inhibition in assay [1], in assay [2] and in assay [3] were 3.86%, 3.93% and 4.93%, respectively.

On to `c1cc(CN2CCC(CCN3CCCCC3)CC2)cc(-c2cccc(-c3nc4ccccc4[nH]3)c2)c1`, for which the figures for the inhibition in assay [1], in assay [2] and in assay [3] were 2.17%, 2.55% and 3.39%, respectively.

Turning to `CC12CCC(CN(CC(O)Cn3c4ccccc4c4cc(I)ccc43)C1)C2(C)C` (stereo unspecified), the results for the inhibition in assay [1], in assay [2] and in assay [3] were 2.02%, 2.5% and 0.07%, respectively.

`O=C(Nc1ccc(Cl)cc1)N(CC1CC2CCC(C1)N2Cc1ccc(C(F)(F)F)cc1)c1ccc(N2CCOCC2)c(F)c1` (stereo unspecified): the inhibition was found to be 6.73% in assay [1], 5.58% in assay [2] and 8.78% in assay [3].

Regarding `Cc1ccc(C(=O)Cn2nc(-c3ccc(C)c(S(=O)(=O)N4CCCC4)c3)ccc2=O)cc1`, the results for the inhibition in assay [1], in assay [2] and in assay [3] were 1.61%, 0.61% and 2.62%, respectively.

On to `Cc1ccc(F)cc1S(=O)(=O)Nc1cccc(CCN2CCC(N3CCCCC3)CC2)c1`, for which the inhibition in assay [1] turned out to be 3.52%; in assay [2], 6.1%; in assay [3], 0.55%.

In the case of `Cc1cccc2nc(-c3cccc(-c4ccc(NC(=O)c5ccoc5)cc4)c3)[nH]c12`, the inhibition in assay [1] is -0.27%; in assay [2], 2.14%; in assay [3], -1.09%.

For the compound `CC1CCN(CC[C@H]2CCCN2S(=O)(=O)c2cccc(NC(=O)c3ccc(-c4ccccc4)cc3)c2)CC1`, the inhibition in assay [1] was 3.61%; in assay [2] it was 1.72%; in assay [3] it was -0.42%.

Consider `C=CCc1cc(Cc2cnc(N)nc2N)cc(CCC)c1OC`, for which the inhibition in assay [1] is 15.3%; in assay [2], 12.5%; in assay [3], 8.6%.

For the compound `CC(C)NCc1ccc(-c2cccc(NC(=O)c3ccc(C#N)cc3)c2)cc1`, the values for the inhibition in assay [1], in assay [2] and in assay [3] were 6.75%, 4.9% and 7.32%, respectively.

Consider `Cc1ccc(NC(=O)Nc2ccc(Cl)cc2)cc1-c1cccc(C(=O)Nc2ccc(F)cc2)c1`, for which the inhibition was -1.9% in assay [1], 2.5% in assay [2] and 5.14% in assay [3].

Take `COc1ccc(C(=O)Nc2ccc3oc(-c4ccc(C(F)(F)F)cc4)cc3c2)cc1CCCN(C)C`: the inhibition in assay [1] is 1.78%; in assay [2], 2.26%; in assay [3], 0.34%.

Usually inhibition stands for the change of the read-out against control, counted positive when it falls.

These data come from ChEMBL document CHEMBL3433997, “St. Jude Leishmania screening dataset” (2016).
